Measurements reported in PubChem BioAssay AID1452 (National Center for Advancing Translational Sciences (NCATS), 2008).
About 190 (0.13%) of roughly 150,000 compounds were called active. Inconclusive results (about 2%) are left out. The entries come from a sample that favours actives as a whole. A number with no mark means an inactive call. Calls follow the shape of the dose curve; as a rule, active = well fitted inhibition curve with a large enough effect; inconclusive = small, poorly fitted or top-dose-only effect; inactive = flat fitted curve, though single readings scatter.

These compounds were tested against Polyunsaturated fatty acid lipoxygenase ALOX12 (Homo sapiens) (UniProt P18054) (assay: qHTS Assay for Inhibitors of 12-hLO (12-human lipoxygenase)). Conditions: purified 12-hLO, xylenol orange hydroperoxide absorbance; series mostly up to 57.1 µM; activity change, negative = inhibition: at the top concentration.
Sequence of Polyunsaturated fatty acid lipoxygenase ALOX12 (Homo sapiens) (P18054 whole entry, looked up): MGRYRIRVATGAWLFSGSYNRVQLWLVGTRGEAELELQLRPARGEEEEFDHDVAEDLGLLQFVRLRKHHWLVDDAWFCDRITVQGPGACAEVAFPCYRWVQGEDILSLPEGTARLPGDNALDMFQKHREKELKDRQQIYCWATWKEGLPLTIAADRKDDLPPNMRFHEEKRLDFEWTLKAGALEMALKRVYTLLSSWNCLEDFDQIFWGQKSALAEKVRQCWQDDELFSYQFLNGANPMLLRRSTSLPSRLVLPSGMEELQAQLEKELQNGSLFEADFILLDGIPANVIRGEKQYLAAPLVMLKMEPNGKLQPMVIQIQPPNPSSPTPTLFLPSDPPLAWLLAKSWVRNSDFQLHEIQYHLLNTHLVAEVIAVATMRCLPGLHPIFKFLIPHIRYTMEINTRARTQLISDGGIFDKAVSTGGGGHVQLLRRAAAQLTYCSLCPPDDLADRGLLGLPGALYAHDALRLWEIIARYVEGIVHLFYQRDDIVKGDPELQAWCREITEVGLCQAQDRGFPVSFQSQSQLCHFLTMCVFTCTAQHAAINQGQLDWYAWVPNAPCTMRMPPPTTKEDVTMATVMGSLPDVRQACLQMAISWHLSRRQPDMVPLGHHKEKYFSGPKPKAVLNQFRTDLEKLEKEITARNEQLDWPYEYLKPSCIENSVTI
From the text: Assay Provider: Holman, T.R., University of California, Santa Cruz Screening Center PI: Austin, C.P. Screening Center: NIH Chemical Genomics Center [NCGC] Human lipoxygenase 12hLO is a member of the closely related lipoxygenase family of enzymes which catalyze the site-specific oxidation of arachidonic acid to various hormone precursor molecules and as such is a candidate for drug development in a variety of disease areas, such as cancer and inflammation. Inhibition of 12hLO activity was screened by utilizing arachidonic acid as a substrate. The extent of hydroperoxide product formation was measured by a secondary chromogenic reaction in which xylenol orange (XO, Sigma-Aldrich, cat. number 39,818-7) reacts with the ferric ions produced from the reaction between the hydroperoxide and ferrous ions. The Fe(III)-XO complex is characterized with red-shifted absorbance at 560 nm. A purified preparation of human 12hLO was supplied by Professor Ted Holman, University of California, Santa Cruz.
Assay Protocol: Buffer: 25 mM Hepes pH 7.0, 0.01% Triton X-100. Reagents/Controls: Buffer in columns 3 and 4 as negative control (no enzyme). Substrate solution: 40 uM arachidonic acid (Sigma-Aldrich, St. Louis, MO) final concentration dispensed throughout the plate. Enzyme: 150 nM 12hLO final concentration in columns 1, 2, 5-48. Column 1 is neutral (100% activity). Column 2 contained pin-transferred titration of NDGA (nordihidroguaiaretic acid, Sigma-Aldrich, N 5023, top concentration 20 mM in DMSO, then 1:3 dilution in duplicate). (Dilution factor: 23 nL into 4 uL.) Chromogenic detection reagent (divalent iron/xylenol orange, Fe-XO): 200 uM xylenol orange plus 300 uM ferrous ammonium sulfate prepared freshly in 50 mM sulfuric acid. Assay Steps: Three uL of enzyme were dispensed to 1536-well Greiner black clear bottom plates. Compounds and controls (23 nL) were transferred via Kalypsys PinTool. The plates were incubated for 15 min at room temperature, and then 1 uL of substrate solution was added to start the reaction. After room temperature incubation for 30 minutes, 4 uL of Fe-XO solution was added to each well and the plates were incubated for 30 min. The absorbance at 405 and 573 nm were measured using ViewLux (Perkin-Elmer) High-throughput CCD imager and absorbance protocol settings. The 573-to-405 absorbance ratio was used to compute reaction progress.
% is scaled to controls: 0 for no effect and ±100 for the full control effect; potency is read from the fitted curve at half-maximal effect.
Also: nearly all actives have a fitted effect of over 55% in size.

Row | SMILES | activity change, negative = inhibition | Potency
1 | CC1CCCCN1S(=O)(=O)c1ccc(S(=O)(=O)N(CC(=O)Nc2ccccc2)Cc2cccs2)cc1 (centres undefined) | 0.18% | –
2 | COc1cccc(NC(=S)NCCCN2CCOCC2)c1 | -0.748% | –
3 | COc1cccc(-c2cc(=O)c3cc(NC(=O)c4ccc(C)cc4)ccc3[nH]2)c1 | 0.685% [at 0.00818 µM] | –
4 | O=C(O)CC(Cc1ccccc1)C(=O)Nc1ccc([N+](=O)[O-])cc1 (centres undefined) | -0.203% | –
5 | COCOc1cc(OC)ccc1C(=O)/C=C/c1ccc([N+](=O)[O-])cc1 | 2.11% | –
6 | CCOC(=O)c1ccccc1N1C(=O)C2Sc3[nH]c(=O)sc3C(/C=C/c3ccccc3)C2C1=O (centres undefined) | -26% | –
7 | COc1ccc(-c2nnc(SC(=O)N3c4ccccc4Sc4ccccc43)o2)cc1 | – | 14.1 µM (active)
8 | COc1cc2c(cc1NC(=O)COC(=O)/C=C/c1ccccc1)oc1ccccc12 | 0.678% | –
9 | O=C(CSc1ccccc1)Nc1nnc(/C=C/c2ccccc2)s1 | 2.65% | –
10 | COc1cc(NC(=O)Nc2ccc(C)cc2)cc([N+](=O)[O-])c1 | 0.524% | –
11 | CC(=O)Nc1ccc(S(=O)(=O)NCC(=O)OCc2cc(=O)oc3ccc4ccccc4c23)cc1 | 1.72% | –
12 | O=C1OCCN1C(=O)[C@H]1[C@H](c2ccccc2)C(c2ccc(F)cc2)=NN1c1ccccc1 | -8.19% [at 0.00818 µM] | –
13 | COC(=O)C1(C(C)=O)CC2=CC[C@H]3C(=O)N(c4ccccc4)C(=O)[C@H]3[C@@H]2Cc2ccccc2[C@@H]1C[N+](=O)[O-] (some centres undefined) | 0.0255% | –
14 | Cc1ccc(NC(=O)Cn2nc(C)c3ccccc3c2=O)c(C)c1 | 2.12% | –
15 | O=C(CN1CCN(c2ccc(O)cc2)CC1)NC1CCCc2ccccc21 (centres undefined) | -5.85% | –
16 | COCCCNC(=S)NC(=O)c1ccccc1 | -6.12% | –
17 | CCCCC/C=C\C/C=C\C/C=C\CCCCC(=O)NCC(=O)O | 5.86% | –
18 | COc1cc(OC)c2c(-c3cccc(-c4cccc(N)c4)c3)cc(=O)oc2c1 | -1.39% [at 0.00818 µM] | –
19 | Brc1ccc(C2=NCCC(c3ccccc3)O2)cc1 (centres undefined) | 0.263% [at 0.00818 µM] | –
20 | CCCCC/C=C\C/C=C\CCCCCCCCCC(=O)O | 0.814% | –
21 | CCCCC/C=C\CC1OC1CCCCCCCC(=O)O (centres undefined) | -6.12% | –
22 | CCOC(=O)C1=C(C(=O)OCC)C(C(=O)OCC)N(S(=O)(=O)C(F)(F)F)c2ccccc21 (centres undefined) | -4.37% [at 0.00818 µM] | –
23 | O=C1OCCN1C(=O)[C@H]1[C@H](c2ccc(Cl)cc2)C(c2cccc(Cl)c2)=NN1c1ccc(Br)cc1 | -6.33% [at 0.00818 µM] | –

Row | SMILES | activity change, negative = inhibition | Potency
24 | C/C(CC(=O)NC(C)(C)C)=N\NC(=O)c1ccco1 | -1.45% | –
25 | COc1ccccc1N=Cc1c(O)c2ccccc2oc1=O | 0.0273% | –
26 | COC(=O)C1=NNC2(c3ccc(C)cc3)C(=O)N(c3cccc(C)c3C)C(=O)C12 (centres undefined) | 0.273% | –
27 | Cc1cc2oc(=O)cc(-c3ccccc3)c2c(C)c1-c1ccc(OC(F)(F)F)cc1 | -2.23% [at 0.00818 µM] | –
28 | COc1ccc2c(-c3ccccc3)cc(SCC(=O)N(C)C3CCS(=O)(=O)C3)nc2c1 (centres undefined) | -4.74% | –
29 | COc1ccc(CCNc2cc(C)nc3c(-c4ccc(Cl)cc4)c(C)nn23)cc1OC | -1.48% | –
30 | COc1ccc(Br)cc1C(=O)NC(=S)Nc1cc(-c2nc3ccccc3[nH]2)ccc1C | -4.68% | –
31 | C=CC1=C2C=C(C3CC3)N(CC(C)C)C=C2C(=O)C(C)(OC(=O)c2ccco2)C1=O (centres undefined) | 0.586% [at 11.4 µM] | –
32 | Cc1cccc(N2CCN(C(=O)/C=C/c3ccco3)CC2)c1C | -3.72% | –
33 | COc1cc(OC)cc(C(=O)Nc2ccc(S(=O)(=O)Nc3cc(C)on3)cc2)c1 | -4.65% | –
34 | COc1ccc(/C=C/C(=O)OCC(=O)Nc2cccc(Oc3ccccc3)c2)c(OC)c1 | -1.67% | –
35 | CC/C=C\C/C=C\C/C=C\C/C=C\C/C=C\C/C=C\CCC(=O)NC(C)C(=O)O (centres undefined) | -0.133% | –
36 | COc1cccc(C(=O)Nc2cc3c(cc2Br)OCCCO3)c1 | -0.158% | –
37 | CCCCC(CC(C)O)c1n[nH]c(=S)n1-c1ccccc1 (centres undefined) | 2.18% | –
38 | CCCCCCCC1=Cc2ccc(F)cc2C(C(C(=O)OC)C(=O)OC)N1C(=O)OC (centres undefined) | 0.612% [at 11.4 µM] | –
39 | CCCCC/C=C\C[C@H](O)/C=C/C=C/C=C/[C@@H](O)CCCC(=O)O | 4.92% | –
40 | CC1=C(C(=O)Nc2cc(C)ccn2)C(c2cnn(C)c2)C2=C(CC(c3ccccc3)CC2=O)N1 (centres undefined) | -1.69% | –
41 | Cc1ccnc(-n2sc3ccccc3c2=O)n1 | – | 12.6 µM (active)
42 | O=C(COC(=O)c1c2c(nc3ccccc13)/C(=C\c1cccs1)CCC2)Nc1ccccc1Cl | -2.57% | –
43 | COc1cc(NS(=O)(=O)c2ccc(N/C=C(\C=O)c3nc4cc(Cl)ccc4o3)cc2)nc(OC)n1 | – | 15.8 µM (active)
44 | CC(C)C(C)(C#N)NC(=O)CSc1nc2scc(-c3ccccc3)c2c(=O)[nH]1 (centres undefined) | -0.662% | –
45 | CC1(OC(=O)c2ccc(Cl)nc2)C(=O)Cc2cc(-c3ccsc3)ncc2C1=O (centres undefined) | -0.498% [at 11.4 µM] | –
46 | CCc1nnc(NC(=O)/C=C/c2ccc(C)o2)s1 | -2.76% | –

Row | SMILES | activity change, negative = inhibition | Potency
47 | COc1ccc(C(=O)COC(=O)c2ccc3ccccc3n2)cc1 | -2.31% | –
48 | CC(Nc1oc(-c2ccccc2)nc1-c1ccccc1)c1ccccc1 (centres undefined) | inactive | –
49 | COc1ccc(-c2nc3c(c4c2C[C@H](c2ccccc2)OC4)CN(S(=O)(=O)c2c(C)noc2C)CC3)c(C)c1 | 1.37% [at 11.4 µM] | –
50 | COc1ccc(CCC(=O)OCC(=O)Nc2ccc(C)c(S(=O)(=O)N(C)C)c2)cc1 | -0.448% | –
51 | CCCCCCCC[n+]1cccc(C(=O)N2c3c(nc(N)[nH]c3=O)NC(C)C2C)c1 (centres undefined) | -3.59% | –
52 | COc1ccc(CCNC(=O)/C(C#N)=C2\N=C(NC(=O)c3cccs3)c3ccccc32)cc1 | 0.415% | –
53 | c1ccc(C2=Nc3cccc4cccc(c34)N2)cc1 | 0.53% | –
54 | CCCC(=O)Nc1ccc(C(=O)N/N=C/c2ccc[nH]2)cc1 | -0.0134% | –
55 | CCCCC/C=C\C/C=C\C/C=C\CCCCCCC(N)=O | 4.46% | –
56 | C[C@@H]1C(c2ccc(F)cc2)=NN(c2ccc(Br)cc2)[C@H]1C(=O)N1CCOC1=O | -4.22% [at 0.00818 µM] | –
57 | CC(C)(C)OC(=O)NCCCCC1=CC2=CC(=O)C(C)(OC(=O)c3cccs3)C(=O)C2=CO1 (centres undefined) | -3.09% | –
58 | CC1(C)O[C@@H]2C[C@@H]3[C@H]4C[C@@H](F)C5=CC(=O)C=C[C@]5(C)[C@@]4(F)[C@@H](O)C[C@]3(C)[C@]2(C(=O)CO)O1 | -0.431% [at 0.00818 µM] | –
59 | Cn1nccc1CNC(=O)c1ccnn1C | 0.98% | –
60 | COc1ccc(-c2c(C)cc3oc(=O)cc(-c4ccccc4)c3c2C)cc1C=O | -1.15% [at 0.00818 µM] | –
61 | Cc1cc2oc(=O)cc(-c3ccccc3)c2c(C)c1/C=C/c1ccc(F)cc1 | -3.71% [at 0.00818 µM] | –
62 | CC(=O)CC(c1ccccc1)C1C(=O)Oc2ccccc2C1=O (centres undefined) | -0.392% [at 0.00818 µM] | –
63 | Cc1cc(N2CCOCC2)nc(-c2ccc(Br)cc2)n1 | 1.56% | –
64 | CC(=O)c1c(O)cc2n(c1=O)-c1ccc(Cl)cc1C2(C)C | 5.14% | –
65 | COC(=O)CN1C(=S)N(c2ccccc2)C(=O)C1CC(=O)Nc1ccc(Cl)cc1 (centres undefined) | -15.2% | –
66 | CCOC(=O)c1c(NC(=O)Cn2nc(C(F)(F)F)cc2C)sc2c1CCC2 | 0.245% | –
67 | Cc1ccc(NC(=S)NC(=O)/C=C/c2ccc(Cl)cc2)cc1 | -2.19% | –
68 | COC(=O)C1=C(C(=O)OC)[C@@H]2Nc3ccccc3[C@@]23C[C@@H](C(=O)OC)N(S(=O)(=O)c2ccc([N+](=O)[O-])cc2)C3=N1 | -6.39% [at 11.4 µM] | –
69 | Cc1[nH]n(-c2ccccc2)c(=O)c1/C=N/NC(=O)c1ccoc1C | -1.41% | –

Row | SMILES | activity change, negative = inhibition | Potency
70 | Cc1ccc(NC(=S)Nc2ncccc2C)c(C)c1 | – | 17.8 µM (active)
71 | CCOc1ccc2nc(C(=O)N3CCCC(C)C3)sc2c1 (centres undefined) | 0.738% | –
72 | CCCCc1cc2c(s1)CCCC/C2=N/O | -1.86% | –
73 | C=C1c2cccc(OC)c2O[C@H](C(=O)OCC)[C@@H]1CCCCCC | -4.96% [at 0.00818 µM] | –
74 | COc1ccc(-c2nnc(SCc3cccnc3)o2)cc1 | -1.27% | –
75 | CCOC(=O)c1c(NC(=O)C2(C)Cc3ccccc3C(=O)O2)sc2c1CCCC2 (centres undefined) | 15.1% | –
76 | CCCCS(=O)(=O)N1C2=NC(C(=O)OC)=C(C(=O)OC)[C@@H]3N(Cc4ccccc4)c4ccccc4[C@]23C[C@H]1C(=O)OC | 2.88% [at 11.4 µM] | –
77 | CC(=O)c1c(N2CCN(c3ccc(F)cc3)CC2)nc(=S)n(-c2ccccc2)c1C | -1.83% | –
78 | COc1ccc(Cl)cc1C(=O)NCC#N | 0.698% | –
79 | CCOC(=O)C1=C(N)N(c2ccc(C)cc2)C2=C(C(=O)CCC2)C1c1cccs1 (centres undefined) | 1.9% | –
80 | N#C/C=C\Oc1ccc(Cl)cc1N | – | 22.4 µM (active)
81 | CC(=O)c1c(C)[nH]c(C(=O)COC(=O)c2cccc(S(=O)(=O)N(C)c3ccccc3)c2)c1C | -3.3% | –
82 | COc1ccc(NS(=O)(=O)c2ccc(NC(=S)NC(=O)CC(C)C)cc2)cc1 | – | 15.8 µM (active)
83 | O=C(CNCc1ccc(F)cc1)Nc1ccccc1-c1ccccc1 | -0.876% | –
84 | C=CC1=C2C=C(C3CC3)N(C(CO)CO)C=C2C(=O)C(C)(OC(=O)c2ccco2)C1=O (centres undefined) | 3.57% [at 11.4 µM] | –
85 | CCCN=C1NC(=O)C(CC(=O)NCCc2ccc(OC)c(OC)c2)S1 (centres undefined) | -0.962% | –
86 | O=C(O)c1ccc(N=NN2CCOCC2)cc1 | -1.99% | –
87 | CCOc1ccc(-c2n[nH]c(=S)n2/N=C/c2cc3c(cc2[N+](=O)[O-])OCO3)cc1 | -5.47% | –
88 | C[C@H]1Cc2c(COc3ccccc3)nc3c(c2CO1)CN(C(=O)NCc1ccco1)CC3 | 1.43% [at 11.4 µM] | –
89 | COc1ccc(-c2cc(C(F)(F)F)nc(SCC(=O)Nc3ccc4c(c3)OCO4)n2)cc1OC | -2.21% | –
